CBX7 inh = CBX7 chromodomain binding inhibitors, primary screen, biochemical, AlphaScreen. Chromobox protein homolog 7 (Homo sapiens), O95931. AlphaScreen His6-CBX7 / biotin-H3K27me3 peptide binding; stronger effect = lower value. normalised signal (fraction of DMSO) (no concentration beside the values). AID 1224903, 2016. 66,000 compounds, 1.1% hits; in the data active = normalised signal below about 0.5
Target sequence (O95931 whole entry, looked up): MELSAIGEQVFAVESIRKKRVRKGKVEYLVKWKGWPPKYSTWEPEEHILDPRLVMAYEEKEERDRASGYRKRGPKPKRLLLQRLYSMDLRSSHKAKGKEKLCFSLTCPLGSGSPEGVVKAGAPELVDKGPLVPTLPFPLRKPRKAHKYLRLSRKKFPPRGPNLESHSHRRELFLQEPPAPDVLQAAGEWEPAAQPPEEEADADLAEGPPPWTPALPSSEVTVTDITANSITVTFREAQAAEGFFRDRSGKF
A number is an active result; n = inactive. This is one part of a sample in which hits are shown more often than they occur.

SMILES | CBX7 inh
Cc1ccc2c(c1)-c1c(cnn1CC(=O)NCCN(C)Cc1ccccc1)CO2 | n
CCCC(=O)NC(c1ccc(C(C)C)cc1)c1cc(Cl)c2cccnc2c1O (centres undefined) | n
COc1ccc(Nc2ncc(C(=O)Nc3cccc(Cl)c3)c3ccccc23)cc1 | 0.2
O=C1CCc2cc(S(=O)(=O)NC(Cc3ccccc3)C(=O)N3CCOCC3)ccc2N1 (centres undefined) | n
Cc1ccc(Cn2nnc3c(=O)n(Cc4cccc(C(F)(F)F)c4)cnc32)cc1 | n
Brc1ccc(-c2nc(-c3ccccc3)c(-c3ccc(Oc4ccccc4)cc3)[nH]2)cc1 | n
COc1ccc(-n2c(Cc3cc(=O)[nH]c(=O)[nH]3)nnc2SCC(=O)Nc2cccc(OC)c2)cc1 | n
Cc1ccc2[nH]c3c(c2c1)CCCC3NCc1ccc(F)cc1 (centres undefined) | 0.43
O=C1CN(C(=O)COc2ccccc2)C(c2ccccc2)c2cc(Cl)ccc2N1 (centres undefined) | n
CCn1cnc2cc(NCc3ccc(C)cc3)ccc21 | n
CCCC(=O)NC(c1ccc(OC)cc1)c1cc(Cl)c2cccnc2c1O (centres undefined) | n
COc1cccc(Nc2nc(-c3ccccc3)cs2)c1 | n
CCn1cc(C(=O)N2C(C)CCCC2C)c(=O)c2ccc(C)nc21 (centres undefined) | n
CC1CCC(NC(=O)c2csc3c2CCC(C)C3)CC1 (centres undefined) | n
COC(=O)c1c[nH]n2c(NC3CCCCC3)c(-c3cccc(C)c3)nc12 | n
CCN(CC)S(=O)(=O)c1ccc2c(c1)N(CC(=O)Nc1ccsc1C(=O)OC)C(=O)CS2 | n
Cc1ccc(C)c(CN2C(=O)c3ccccc3Sc3ccc(C(=O)NC4CC4)cc32)c1 | n
Cc1ccc(Cc2c(C)nc3c(C(=O)N4CCN(c5cc(Cl)ccc5C)CC4)cnn3c2C)cc1 | n
COc1ccc(NC(=O)c2cc(-c3ccc(C)cc3)nc3ccccc23)c(OC)c1 | n
Cc1cccc(-c2nnc(NC(=O)c3ccc(Cl)cc3)o2)c1 | n
COc1ccc(-c2nc(-c3ccccc3)c(-c3cccs3)[nH]2)cc1OC | n
Cc1nc2c(C(=O)NC3CCCCC3C)cnn2c(C)c1Cc1cccc(Br)c1 (centres undefined) | n
CCOc1ccc(-c2cc(C(=O)NCCN(CC)c3ccccc3)c3ccccc3n2)cc1 | n
CC1(C)CC(=O)c2cc(C(=O)O)c(=O)n(-c3ccc(Cl)cc3)c2C1 | n
CCN(CC)S(=O)(=O)c1ccc(C(=O)Nc2ccccc2-c2nc3ccccc3[nH]2)cc1 | n
SMILES | CBX7 inh
Cc1ccc(NC2c3ncccc3C(=O)N2Cc2ccc(F)cc2)cc1 (centres undefined) | 0.44
O=C(Nc1ncn[nH]1)c1ccccc1O | 0.17
Cc1nc2ccc(S(=O)(=O)N(C)CC(=O)Nc3ccccc3C)cc2s1 | n
O=C(Nc1nnc(-c2ccc(Cl)s2)o1)c1ccc(S(=O)(=O)N2CCOCC2)cc1 | 0.00635
CCCCCc1ccc(-c2ccc(C(=O)Nc3ccc(C(=O)OC)cc3)cc2)nc1 | n
CCCOc1ccc(N2C(=O)CC(N3CCN(C(c4ccccc4)c4ccccc4)CC3)C2=O)cc1 (centres undefined) | n
CCN(CCCNC(=O)c1cc(-c2cccnc2)nc2ccccc12)c1ccccc1 | n
O=C(Nc1ccccc1C(F)(F)F)c1cnc2sccn2c1=O | n
COc1ccc(NC(=O)c2cccc3c2C(=O)N(C2CCCCC2)C3)cc1OC | n
CN1C(c2ccccc2)CC(O)(C#Cc2ccccc2)CC1c1ccccc1 (centres undefined) | n
O=C(Nc1nccs1)c1ccc(S(=O)(=O)N2CCOCC2)cc1 | n
CCCCOc1cccc(-c2nc3c(C(=O)OC)c[nH]n3c2NC2CCCC2)c1 | 0.197
CN(Cc1ccccc1)S(=O)(=O)c1ccc(C(=O)Nc2ccccc2-c2nc3ccccc3o2)cc1 | n
CC(C)c1ccc(NC(=O)C(c2ccc3c(c2)OCO3)N(C)c2ccccc2)cc1 (centres undefined) | n
CC1CC(C)CN(S(=O)(=O)c2ccc(C(=O)Nc3nnc(-c4cccs4)o3)cc2)C1 (centres undefined) | n
CCCCNC(=O)CC(C(=O)N1CCc2ccccc21)n1ccnc1 (centres undefined) | n
COc1cc2c(C(=O)N(C)c3cccc(C)c3)cn(CC(C)C)c(=O)c2cc1OC | n
COc1ccc(OCc2nc3ccccc3n2C)cc1 | n
CC(=O)Nc1ccc(Nc2nc(-c3cc4ccccc4o3)cs2)cc1 | n
COC(=O)c1ccccc1NC(=O)COCc1cc(-c2ccc(F)cc2)on1 | n
Cc1ccc(N(CC(O)CN2C(=O)NC(C)(C)C2=O)S(=O)(=O)c2ccc3ccccc3c2)cc1 (centres undefined) | n
CCOc1ccc2nc(N3CCCC(C(=O)N4CCN(Cc5ccccc5)CC4)C3)sc2c1 (centres undefined) | n
Nc1c2c(nc3ccccc13)N(c1ccc(Cl)c(Cl)c1)CC2 | n
CC(C(=O)NC1CCCCC1)C1Sc2ccccc2NC1=O (centres undefined) | n
CCC(=C(c1ccc(OC)cc1)c1ccc(OC)cc1)c1cn(CCN(C)C)c2ccccc12 | 0.32
SMILES | CBX7 inh
COc1ccc(-n2cnc3cc(NS(=O)(=O)c4ccccc4)ccc32)cc1 | n
COc1cccc(-c2cc(C(=O)Nc3cc(Cl)cc(Cl)c3)c3ccccc3n2)c1 | n
Cc1ccc(NC(=O)c2ccccc2O)nc1 | n
CCC1=Nc2cc(C(=O)N3CCC(C)CC3)ccc2Sc2ccccc21 | n
Cc1c(C(=O)NCc2ccc(F)cc2)sc2ncnc(N3CCN(c4ccccc4)CC3)c12 | n
O=C(CN1C(=O)COc2ccc(S(=O)(=O)N3CCCC3)cc21)N1CCCCCC1 | n
CCOc1ccc(NCc2nc3ccccc3n2CCOc2ccc(C)cc2)cc1 | n
O=C(Cn1ccc2ccccc2c1=O)NCCC(=O)Nc1ccc2c(c1)OCO2 | n
CCc1nnc(NC(=O)c2ccc(S(=O)(=O)N(CC)c3ccccc3)cc2)o1 | 0.0735
O=C1c2ccccc2C(Nc2ccccn2)N1Cc1ccccc1 (centres undefined) | n
CCCNC(=O)C1CCCN(c2nn3c(=O)cc(C)nc3s2)C1 (centres undefined) | n
Cc1cc(OCC(O)CN2CCC(C)CC2)ccc1Cl (centres undefined) | n
O=[N+]([O-])c1ccc(-c2cn(-c3ccccc3NCc3ccccc3)cn2)o1 | 0.483
CCc1ccc(C2CC(c3ccccc3F)n3nnnc3N2)cc1 (centres undefined) | n
COCCN(CCOC)S(=O)(=O)c1ccc(C(=O)Nc2nnc(C)o2)cc1 | 0.0057
Cc1c(NC(=O)c2ncn[nH]2)cccc1-c1nc2cc(Cl)ccc2o1 | 0.12
O=C(NCc1ccccn1)c1ccc(CNc2c(NC3CCCC3)c(=O)c2=O)cc1 | n
c1ccc(CNC2CCCc3c2[nH]c2ccc(-c4ccccc4)cc32)cc1 (centres undefined) | n
CCN(c1ccccc1)S(=O)(=O)c1ccc(C(=O)Nc2nnc(C3CC3)o2)cc1 | 0.0661
CCN1CCN(CCCNC(=O)Cc2cn(C)c3ccccc23)CC1 | n
Cc1ccc(CNC(=O)CN2C(=O)CSc3ccc(S(=O)(=O)N4CCOCC4)cc32)cc1 | n
N#Cc1nc(COc2cccc(Cl)c2)oc1N1CCCCC1 | n

Screening results: PubChem BioAssay, Bradner/Qi Labs at DFCI
